# Inconclusive results are not listed. Active and inactive are the calls of the source. Rule for the calls: active = hit-call score of the fitted dose curve at least 0.9, where 1 is the maximum; inconclusive = response in the unintended direction; inactive = score below 0.9.
# Read-out: glucuronosyltransferase (UGT1A1), UGT1A1 (gene 54658)
# Assay: CLD_UGT1A1_24hr: CellzDirect (CLD) Gene Expression Assay for glucuronosyltransferase (UGT1A1) at 24 hours (AID 2283696)
# Description: CLD_24hr is a cell-based, multiplexed-readout assay that uses hepatocyte, a human liver primary cell, with measurements taken at 24 hours after chemical dosing in a 96-well plate.CLD_UGT1A1_24hr is one of 16 assay component(s) measured or calculated from the CLD_24hr assay. It is designed to make measurements of mRNA induction, a form of inducible reporter, as detected with chemiluminescence signals by Quantitative Nuclease Protection Assay (qNPA) technology.Data from the assay component CLD_UGT1A1_24hr was analyzed at the endpoint, CLD_UGT1A1_24hr, in the positive analysis fitting direction relative to DMSO as the negative control and baseline of activity. Using a type of inducible reporter, gain-of-signal activity can be used to understand changes in the reporter gene as they relate to the gene UGT1A1. Furthermore, this assay endpoint can be referred to as a primary readout. To generalize the intended target to other relatable targets, this assay endpoint is annotated to the transferase intended target family, where subfamily is glucuronosyltransferase.
# Human hepatocyte cultures were treated daily for two consecutive days with fresh dosing solutions containing appropriate concentrations of the 320 ToxCast chemicals (chemical identities were blinded to CellzDirect and other ToxCast collaborators), vehicle control (0.2% DMSO), and positive control inducers as summarized in Table 1. Due to the large number of treatment groups and chemicals examined, the ToxCast chemicals were divided into two groups (spanning two independent cultures of hepatocytes from separate donor preparations (Hu778: ToxCast plates 1 and 2; Hu776: ToxCast plates 3 and 4). Each preparation of human hepatocyte cultures was treated with respective vehicle control, medium only control, set of six positive controls/reference chemicals for the five hepatic receptor pathways, and a subset of eight of the ToxCast chemicals (indoxacarb, pyrithiobac-sodium, norflurazon, cyhalofop-butyl, methomyl, thiram, acetochlor, and propiconazole). These replicate data, coupled with internal replicates designed within the blinded ToxCast chemical library, provided additional data to evaluate interindividual differences between hepatocyte preparations and their potential impact on chemical profiles.Cell morphology and integrity were evaluated using phase-contrast microscopy as an indicator of hepatocyte cell health (Tyson & Green, 1987). Cultures for each treatment group (i.e., media, vehicle [0.2% DMSO], positive control inducers [multiple concentrations], and the ToxCast chemicals [multiple concentrations]) were observed and cell morphology was assessed relative to vehicle control cultures at each harvest time point (0, 6, 24, or 48 h). […] Images were evaluated at the conclusion of the study to assess changes in cell integrity and account for the effects of chemical exposure on uncharacteristic changes in concentration-dependent gene expression profiles. The results from these determinations of apparent cytotoxicity were annotated (yes/no) alongside the corresponding qNPA data for reference.At the conclusion of each treatment period, hepatocyte cultures (96-well) were washed with 1 volume of HBSS, lysed by addition of 25 ul ArrayPlate lysis buffer (HTG, Tucson, AZ), and 70 ul/well of Denaturation Oil, denatured by incubation at 95C for 10 min, and frozen at approximately -70C until analysis by nuclease protection assay (qNPA) (Roberts et al., 2007). For qNPA analysis, cell lysates were thawed at 50C for approximately 30 min, qNPA probes were added, and samples were incubated at 95C for 10 min to begin the detection process by denaturing the target RNA, dissociating the duplexes and secondary structure hybridization. At the conclusion of the hybridization period, S1 nuclease reagent was added to each sample to digest all nonprotected nucleotides at 50C for 60-90 min. […]
SMILES,outcome,AC50
COC(=O)c1ccccc1C(=O)O,inactive,–
CCOC(=O)C(C)Oc1ccc(Oc2cnc3cc(Cl)ccc3n2)cc1 (stereo not given),inactive,–
CC(C)(C)[C@@H](O)[C@@H](Cc1ccc(Cl)cc1)n1cncn1,inactive,–
CCCN(CCC)C(=O)SCC,inactive,–
COC(=O)CSc1cc(N=c2sc(=O)n3n2CCCC3)c(F)cc1Cl,–,3.17 µM (active)
CCCCOC(=O)[C@@H](C)Oc1ccc(Oc2ccc(C(F)(F)F)cn2)cc1,inactive,–
CCC(C)OC(=O)N1CCCCC1CCO (stereo not given),inactive,–
CCCOC(=O)NCCCN(C)C,inactive,–
C#CCOC(=O)[C@@H](C)Oc1ccc(Oc2ncc(Cl)cc2F)cc1,inactive,–
COC(=O)c1c(Cl)nn(C)c1S(=O)(=O)NC(=O)Nc1nc(OC)cc(OC)n1,inactive,–
CCNc1nc(N)nc(Cl)n1,inactive,–
CCC(O)=C1C(=O)CC(C(=O)O)CC1=O (stereo not given),inactive,–
C=CCOC(Cn1ccnc1)c1ccc(Cl)cc1Cl (stereo not given),inactive,–
O=C(O)C1(C(=O)Nc2ccc(Cl)cc2Cl)CC1,–,20 µM (active)
CC(C)(c1ccc(O)cc1)c1ccc(O)cc1,inactive,–
CCOC(=O)NCCOc1ccc(Oc2ccccc2)cc1,inactive,–
COc1c(Cl)ccc(Cl)c1C(=O)O,inactive,–
CCOC(=O)C(C)Oc1ccc(Oc2nc3ccc(Cl)cc3o2)cc1 (stereo not given),inactive,–
COC(=O)c1cccc(C)c1S(=O)(=O)NC(=O)Nc1nc(OCC(F)(F)F)nc(N(C)C)n1,inactive,–
CCCCC(CC)CN1C(=O)C2C3C=CC(C3)C2C1=O (stereo not given),inactive,–

SMILES,outcome,AC50
CCCN(CCC)c1c([N+](=O)[O-])cc(C(F)(F)F)c(N)c1[N+](=O)[O-],–,8.82 µM (active)
CCCCOC(=O)C(C)Oc1ccc(Oc2ccc(C(F)(F)F)cn2)cc1 (stereo not given),–,20 µM (active)
COC(=O)c1ccc(I)cc1S(=O)(=O)NC(=O)Nc1nc(C)nc(OC)n1,inactive,–
CC1(C)C(C=C(Cl)Cl)C1C(=O)OCc1cccc(Oc2ccccc2)c1 (stereo not given),inactive,–
CCOC(=O)COc1cc(-n2ncc(C(F)(F)F)c(C)c2=O)c(F)cc1Cl,inactive,–
OB(O)O,inactive,–
N#CSCSc1nc2ccccc2s1,inactive,–
COC(=O)c1ccccc1S(=O)(=O)NC(=O)Nc1nc(OC(F)F)cc(OC(F)F)n1,inactive,–
CCCCCCC(C)OC(=O)COc1nc(F)c(Cl)c(N)c1Cl (stereo not given),inactive,–
CCSC(=O)N(CC(C)C)CC(C)C,inactive,–
Cc1nn(C)c(Oc2ccccc2)c1C=NOCc1ccc(C(=O)OC(C)(C)C)cc1,inactive,–
CN(C)C(=O)Nc1ccc(Cl)c(Cl)c1,inactive,–
CSC(=O)c1cccc2nnsc12,inactive,–
COC(=O)c1ccc(CNS(C)(=O)=O)cc1S(=O)(=O)NC(=O)Nc1nc(OC)cc(OC)n1,inactive,–
CCCCC(CC)COC(=O)c1ccccc1C(=O)O (stereo not given),inactive,–
COc1nc(C)nc(NC(=O)NS(=O)(=O)c2ccccc2OCCCl)n1,inactive,–
CCCCOCCOCCOCc1cc2c(cc1CCC)OCO2,inactive,–
CCOC(=O)[C@H](C)Oc1ccc(Oc2nc3ccc(Cl)cc3o2)cc1,inactive,–
Oc1ccc(C(c2ccc(O)cc2)C(Cl)(Cl)Cl)cc1,inactive,–
c1ccc(Nc2ccccc2)cc1,inactive,–
